Reference: the supplement of paper PMC6555819

What was measured:
Assay in all cases: PBM binding z-score (relative to random genomic background probes); higher = stronger binding; sequences stand for … in GC…GCGATTGACAGCGTAGAATGAAGG
[1] = tested on: RARb homodimer (NR concentration 270 nM)
In short: (§1)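 Custom Agilent 4×180K protein-binding microarrays carried double-stranded probes. Their 34-nt variable regions held direct-repeat seeds, single-nucleotide variants, half-site ablations and random human genomic background sequences. Arrays were incubated 1 h with ligand-free nuclear receptor dimers in PBS pH 7.4, 2% milk, 0.02% Triton X-100, 1 mM DTT, 0.2 mg/mL BSA and 0.4 mg/ml salmon testes DNA. Antibodies against each partner (one per run) detected binding, and scanned fluorescence was regression-normalized. Binding z-scores use random background probes as reference.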

[2] = tested on: RARg:RXRa (NR concentration 270 nM, RXRa partner concentration 90 nM)
In short: as §1

[3] = tested on: RARg homodimer (NR concentration 270 nM)
In short: as §1

[4] = tested on: RXRa DBDmut IVT, anti-RXR (DBD mutation: RXRa K156A/R161A, NR concentration 90 nM)
In short: as §1

[5] = tested on: RXRa homodimer (NR concentration 180 nM)
In short: as §1

[6] = tested on: THRa:RXRa (NR concentration 90 nM, RXRa partner concentration 90 nM)
In short: as §1

[7] = tested on: THRa homodimer (NR concentration 90 nM)
In short: as §1

[8] = tested on: VDR homodimer (NR concentration 270 nM)
In short: as §1

Sequence	PBM binding z-score [1]	PBM binding z-score [2]	PBM binding z-score [3]	PBM binding z-score [4]	PBM binding z-score [5]	PBM binding z-score [6]	PBM binding z-score [7]	PBM binding z-score [8]
TCATATAGGTAAATGCTAGGTGAGAGTCCGATCT	0.0117	0.257	0.032	1.03	0.42	0.935	-0.108	0.216
ATCTCTAGGGAACCAAGTTCAGTGAATGCCGAAC	1.21	0.277	0.53	0.569	0.332	0.497	-0.301	2.58
ATCGAAAGGTCGTGAGCTGAGTATACAGAAAGGC	2.17	4.41	3.74	0.921	5.11	2.31	-0.456	0.299
CCTAGCAGGCAAGGGTCACTCAAGCATTTCGCTT	3.46	4.12	3.63	0.602	4.6	2.36	-0.309	0.817
TAGCCGAGGTCATGGGCCAGTATACCACGCGAAC	4.19	6.64	6.26	3.46	7.64	4.25	2.71	3.91
CGTCCAAGGTCAAAGGGCAGTGAAGAGATGACGG	4.39	6.57	6.29	3.46	7.24	4.14	1.86	2.28
GATACAGGGTCAGCTAGAGCCCAGAGTATGGAAA	2.3	4.4	4.33	1.25	4.08	2.43	0.0746	0.264
CAGCCTAGGTCAGGGCCAGTAAAGGAGGAACGTT	2.33	2.7	3.44	-0.0941	1.55	1.86	0.361	-0.267
ATCTCTAGGTAACCAAGTTCAGCGAATGCCGAAC	1.63	1.03	1.06	0.597	0.733	1.51	0.797	2.79
GCTGCTAGTTCAGGTTGGTCAGCTAACGGGTACG	0.833	0.083	0.586	1.19	-0.153	-0.00713	-0.222	0.636
ATACCAAGGTGATCGTGAGGTCGTTGTTACTAAC	1.7	1.78	0.637	0.951	1.21	3.27	2.64	3.22
TCTAGCAGGCCAGAGGGTCACTAAAGAGGTACGG	2.52	2.5	2.05	-0.16	2.02	1.39	-0.413	0.287
CTGACTGGGGCAAGGTTACCATAACGCACAGCCA	1.54	1.43	1.43	0.0299	1.28	1.52	0.417	0.129
CCTATTAGTTGACCGTAAGGGCAACCGAAGCTCG	2.75	1.73	1.51	0.339	0.616	2.29	1.78	1.06
CCGAGTGGGGCATAAGGTTACCATAAGCCAGCCC	1.32	1.46	0.809	-0.545	1.22	2.01	1.09	0.036
ACTCGGAGGACAAAGGTCAGACCTACGCCAGTGA	4.02	6.08	5.29	1.23	5.81	3.5	0.604	1.81
AGAATGAGGTTACCCAAGATCAGGGAAACGCTTG	0.82	1.93	1.6	1.06	2.36	3.28	0.843	0.242
GTACGAAGGTGAATAGGTCGTTGATGAGTAGGCG	1.82	2.78	1.4	-0.12	1.81	0.742	-0.401	0.0149
TAGCCTAGGTCAGATCGGGCCGGTATACGCTATA	1.98	2.67	3.43	-0.551	0.992	3.11	0.09	-0.328

Sequence	PBM binding z-score [1]	PBM binding z-score [2]	PBM binding z-score [3]	PBM binding z-score [4]	PBM binding z-score [5]	PBM binding z-score [6]	PBM binding z-score [7]	PBM binding z-score [8]
GCAGACAGGTGAAACGCGGGTAACTCAGGGTGGC	0.366	0.785	0.319	-0.6	0.631	1.64	-0.533	-0.362
CCTAGTTAGTCAGGAGGTCACACACCGGATATGA	4.28	4.25	3.72	1.38	4.86	3.74	2.73	3.01
GCTCGGAGGGCAAGGTCAGAGCTTTGTCCGTAGA	3.27	3.7	3.86	0.857	2.93	2.76	0.825	0.967
TATACAGGGTCAAAGGCCAGAGGACGAATGTCGA	3.52	5.92	5.44	2.95	7.17	3.5	0.968	2.9
TCTTGTAGATCAATAGAGGTTAACAAAGTGCGCT	1.38	1.11	0.826	0.564	1.68	2.62	-0.415	0.462
ATCTCTAAGTAAGACTCAGTTCAGTGAAGAACGC	0.513	0.345	0.42	0.804	-0.0426	0.401	0.351	1.57
GCGACTGGGGCATCAGGAGGTTACCATAACTTAA	1.59	2.07	0.983	0.162	0.852	1.66	-0.0939	0.186
GGAGCGAGGGCAAGTTGATAGCAGAGTTTGATGG	1.55	1.41	1.95	2.04	0.51	0.876	0.0322	1.48
TAGCCTAGGTCAGATCGGGCCATTATACGCTATA	2.15	2.48	3.68	-0.0922	1.36	4.25	0.543	-0.154
CGTCAAAGTTAAACTAAGGTAACGTAAAGCACGC	0.585	0.536	0.659	0.0253	0.521	4.04	1.78	0.399
CCTTACGGGTCACGGACAGGTTATAGCATTTGGA	3.42	6.84	5.39	1.99	6.76	3.59	0.532	1.16
CCTTACGGGTCAAGGTTATAACACGGGTGGTACG	3.35	5.02	4.89	1.1	5.42	3.06	0.539	1.41
CCTGCTATGTCATGGTCAGCTAATCTACAGTATG	0.419	0.518	0.62	0.877	0.209	-0.0552	-0.368	-0.566
TCTATTAGGTGAAGGGCAACCGACGAGTCCGTTT	1.59	1.07	1.35	1.57	0.977	1.42	0.828	1.67
CCTACTGGGCCAAGAAGGTCATTGATGCCGATAA	3.17	2.94	2.39	0.188	2.9	2.33	0.355	2.38
CCGAGTAGGTTATGGGGCATCCAGGCAACGGTGA	0.911	0.651	0.586	-0.816	0.858	0.523	0.159	-0.188
CATGCAGGGTCAGCTAGGCCAGAGTAGGGACGGC	3.19	4.53	5.06	1.71	4.75	3	0.624	1.16
CGAACTAGGTCAAGGGCAGTGAATCTCCGCACGC	3.25	3.74	4.64	1.59	2.35	2.98	0.986	0.718
TCTGCGAGGTCAACGATGGTCAGCTAATCTGCTA	4.5	6.57	7.19	3.91	7.18	4.26	2.92	3.6

Sequence	PBM binding z-score [1]	PBM binding z-score [2]	PBM binding z-score [3]	PBM binding z-score [4]	PBM binding z-score [5]	PBM binding z-score [6]	PBM binding z-score [7]	PBM binding z-score [8]
CGAACTAGGTCAAGGTCAAAGTCGGTTTGTGCCA	4.96	5.97	6.77	3.12	5.78	4.11	3.7	4.23
TCTAGTTGCTCACGGAGGTCACACACGACGGGTA	4.16	4.02	3.73	1.11	4.32	3.46	2.22	2.06
GCTCGGAAGACAAGGTCAGAGCTTTGTCCGTAGA	2.34	2.28	1.86	0.349	2.11	2.52	0.95	0.19
TAGCCTACGTCATGGGCCAGTATACCACGCGAAC	-0.00941	-0.29	-0.1	-0.76	-0.0748	-0.335	-0.4	-0.575
GATACACGGTCAGCTAGAGGCCAGAGTATGGAAA	1.9	2.39	2.33	-0.51	0.403	0.349	-0.599	-0.244
CAAACTAGGTCAAGAGCTCAAAGTCCGCTTCCCG	2.98	3.82	4.02	1.34	2.39	2.73	0.891	0.0239
ACTAGCAGGCCAAGTTTGGGTCACTCATACAAAG	2.32	2.26	1.53	-0.0603	0.947	2.47	1.27	0.331
AATACAGGGTCATCGTAGGCCAGAGAACGCACAG	3.8	6.12	5.66	3.55	6.83	4.95	1.74	2.9
GGAACGAGTGCATTCGAGTTGATAGCATGGCGAT	-0.91	-0.352	0.0126	3.87	-0.0218	1.92	-1.23	4.44
AGTCAAAGTTCAGGACGAGGTAACGTCAAGCACG	3.13	4.98	4.9	2.71	3.29	3.98	1.52	2.33
GCTATTAGTTGAAAGGGAAACCGAATGATTCTCG	-0.448	-0.0918	0.0889	0.797	-0.215	-0.127	-0.399	0.461
CGAAGTAGGTCAGAACAGGACAGTGAAGGATGAT	2.04	2.23	3.23	0.286	1.37	3.52	0.146	0.1
TCATATATGTAATACAGGTGAAAGTCGGCATCTA	0.413	0.595	0.586	1.59	1.13	0.578	0.0633	0.192
CCTACTGGGACAAAGGTCATTGATTCCAATGCTC	4.66	5.3	4.6	1.83	5.76	3.57	1.25	2.94
CCTACTGGGGCATTCAGAGGTCATTGATCATATG	4.07	5.17	3.71	0.683	3.72	3.43	1.19	3.38
GCTATTAGTTGAAAGGCCAACCGAATGATTCTCG	1.27	0.828	0.862	1.04	0.44	0.141	-0.222	0.0426
TCTTGTAGATCAAAGGTTATGAAAGCCGAAGCCT	1.25	1.65	0.684	0.966	3.08	1.46	-0.27	0.204
GCGACTGGGGAATCAGCAGGTTACCATAACTTAA	0.164	-0.241	-0.452	-0.352	0.0152	0.249	-0.272	-0.345
CCTGCTAGGTCATGGTCAACTAATCTACAGTATG	3.37	4.23	5.18	1.75	2.88	3.26	1.41	0.335
